Assay outcomes (PubChem)
A selection: hits, their analogues and other compounds. The true share with any hit is near 5.2%.
SMARCA2 act: SMARCA2 function activation, primary screen | MG213 cells, MMTV-luciferase reporter, dexamethasone, overnight | activation, % at 9.1 µM | AID 652017 | actives 1% (n = 370,000); in the data active means activation above about 7.8%;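 further: 0% = vehicle wells and 100% = reference activator wells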
GRIN3A LBD mod: NR3A (human) ligand-binding domain modulation; Tm shift relative to glycine control, % at 25 µM; actives 2.5% (n = 340,000); NR3A LBD differential scanning fluorimetry, Tm shift; 0% = protein alone, 100% = glycine-bound protein;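 active means melting temperature shift of at least 10% of the positive control shift, at one fixed dose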
Vif imaging: blocks HIV Vif function. inhibition, % at 7.49 µM. actives 0.35% (n = 340,000). HEK293T cells, Vif self-association by quenched fluorescence, imaging, 24 h. AID 602346; in the data active means inhibition above about 50%, passing the limit was not always enough
esBAF inh: inhibitors of esBAF chromatin remodeling in mouse ES cells; Bmi1-luciferase knock-in reporter, 24 h; 100% = twice the neutral-well signal; reporter increase, % at 12.5 µM; actives 2% (n = 350,000); AID 602393; in the data active means activation above about 40%;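 further: 0% = median of the plate's neutral control wells and 100% = double that signal; a rise in the Bmi1 reporter signal indicates esBAF inhibition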
SKN-1 block: C. elegans SKN-1 inhibition. actives 0.49% (n = 360,000). inhibition, % at 21.8 µM. AID 624304. C. elegans VP596 Pgst-4::GFP/RFP ratio, acrylamide-induced, 24 h;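 active means interference check ratio from 0.5 to 1.5 plus GFP to RFP signal ratio inhibition reaching or exceeding a fixed threshold, cut at about 30% in these data, passing the limit was not always enough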
NadD inh: NadD (S. aureus) enzyme inhibition; purified NadD enzyme, colorimetric absorbance read-out; inhibition, % at 20 µM; actives 0.78% (n = 360,000); in the data active means inhibition above about 26%
* marks the source's active call; other numbers are inactive results.

For CCn1c(NC(=O)c2ccco2)c(-c2ccccc2Cl)c(=O)c2ccccc21 the results were SMARCA2 act 8.0*, GRIN3A LBD mod -1, Vif imaging -6, esBAF inh 2, SKN-1 block -38 and NadD inh -6.
C[C@@H]1CN([C@H](C)CO)C(=O)c2cccc(NS(=O)(=O)c3ccc(Cl)cc3)c2O[C@H]1CN(C)C was read as esBAF inh 1.
For Cc1ccc(-n2nnc(-c3ccnc4ccccc34)n2)cc1 the results were SMARCA2 act 4, GRIN3A LBD mod 2, Vif imaging -3, esBAF inh 69*, SKN-1 block -4 and NadD inh 1.
For O=C(/C=C/c1ccccc1)Nc1ccc(S(=O)(=O)N2CCOCC2)cc1 the results were SMARCA2 act -3, GRIN3A LBD mod 31*, Vif imaging -4, SKN-1 block 0 and NadD inh -1.
CCc1ccc(C(=O)CSc2nnc(C3CC3)n2C2CC2)cc1 was read as SMARCA2 act 2, GRIN3A LBD mod -1, Vif imaging -5, esBAF inh 41*, SKN-1 block 4 and NadD inh 5.
Screening Cn1c(Cc2ccccc2)nnc1SCC(=O)Nc1ccc2c(c1)OCO2 returned SMARCA2 act 0, GRIN3A LBD mod 0, Vif imaging 5, esBAF inh -3, SKN-1 block 46* and NadD inh 0.
For O=C(COC(=O)C12CC3CC(CC(C3)C1)C2)Nc1nc2c(F)c(F)c(F)cc2s1 the results were SMARCA2 act 4, GRIN3A LBD mod 29*, Vif imaging 2, SKN-1 block -4 and NadD inh 7.
`Brc1ccc(CN2CCCc3nc(-c4ccccc4)ccc32)cc1` gave SMARCA2 act -2.
For C[C@H]1CN([C@@H](C)CO)C(=O)c2cccc(NC(=O)Nc3ccc4c(c3)OCO4)c2O[C@@H]1CN(C)S(=O)(=O)c1ccc(F)cc1 the results were esBAF inh 19.
Screening Cc1cc(Cl)nc(-n2nc(C)cc2C)n1 returned SMARCA2 act 2, GRIN3A LBD mod -5, Vif imaging 3, SKN-1 block -4 and NadD inh -4.
For CO[C@H]1CN(C)C(=O)c2cc(NC(=O)c3ccccc3)ccc2OC[C@H](C)N(C)C[C@H]1C the results were esBAF inh -1.
For CC(=O)c1ccc(N(C)C)cc1 the results were SMARCA2 act 0, GRIN3A LBD mod -2, Vif imaging 8, esBAF inh 10, SKN-1 block -11 and NadD inh -4.
Screening CCOC(=O)c1sc(NCCNc2nc(C)c(C(=O)OCC)s2)nc1C returned GRIN3A LBD mod 1.
Screening N#Cc1c(Sc2ncc(C(F)(F)F)cc2Cl)nsc1C/C=N\OCc1ccccc1Br returned SMARCA2 act 1, GRIN3A LBD mod -1, Vif imaging 5, esBAF inh -10, SKN-1 block 31 and NadD inh 46*.
Screening CC(C)CC1C(=O)N(Cc2cn(CCC3OCCCO3)nn2)CCS(=O)(=O)N1Cc1ccc(-c2ccc(Cl)nc2)cc1 (stereo not given) returned SMARCA2 act 4, Vif imaging -3, esBAF inh 58*, SKN-1 block -4 and NadD inh -8.
S=C(Nc1nc2c(s1)CCCC2)NC1CC1 was read as SMARCA2 act 1, GRIN3A LBD mod 1, Vif imaging -11, esBAF inh 51*, SKN-1 block 6 and NadD inh -2.
Screening C[C@H](CO)N1C[C@H](C)[C@@H](CN(C)Cc2ccc(C(F)(F)F)cc2)OCCCC[C@H](C)Oc2ccc(NC(=O)NC3CCCCC3)cc2C1=O returned esBAF inh -1.
`CCCCNS(=O)(=O)c1ccc(NC(=O)C(Sc2ccccc2)c2ccccc2)cc1` (stereo not given) gave SMARCA2 act -1, GRIN3A LBD mod 21*, Vif imaging 6, esBAF inh -1, SKN-1 block -1 and NadD inh -1.
Screening O=C(C[C@@H]1C=C[C@@H](NC(=O)Nc2cc(F)ccc2F)[C@H](CO)O1)Nc1ccc(-c2ccccc2)cc1 returned esBAF inh 4.
For COc1ccc(NC(=O)c2cc(-c3ccc(F)cc3OC)n[nH]2)cc1OC the results were SMARCA2 act -2, Vif imaging 8, esBAF inh -2, SKN-1 block 13 and NadD inh -3.
C[C@H]1CN([C@@H](C)CO)C(=O)Cc2cc(NC(=O)CCCCCC(=O)Nc3ccccc3N)ccc2O[C@H]1CN(C)S(=O)(=O)c1ccc(Cl)cc1 was read as esBAF inh -3.
Screening Cc1ccc(S(=O)(=O)N(C)C[C@H]2OCCCC[C@H](C)Oc3ccc(NS(=O)(=O)c4ccc(Cl)cc4)cc3C(=O)N([C@@H](C)CO)C[C@@H]2C)cc1 returned esBAF inh 3.
Screening Clc1ccc(C#Cc2cccnc2)cc1 returned SMARCA2 act 1, GRIN3A LBD mod 0, Vif imaging 4, esBAF inh 67*, SKN-1 block 75* and NadD inh 0.
Screening CS(=O)(=O)N1N=C(c2ccc(Br)cc2)CC1c1cccs1 (stereo not given) returned SMARCA2 act 2, GRIN3A LBD mod -1, Vif imaging -9, esBAF inh 77*, SKN-1 block 6 and NadD inh -7.
`CCCC#Cc1ccc([C@H]2[C@H]3CN(S(=O)(=O)c4ccccc4F)CCCCN3[C@H]2CO)cc1` gave esBAF inh -2.
O=C(O)CCn1c(=O)sc2ccccc21 was read as SMARCA2 act -2, GRIN3A LBD mod 3, Vif imaging 7, esBAF inh -6, SKN-1 block -8 and NadD inh 1.
Screening O=C(Nc1ccccc1)Nc1ccc(Br)cc1F returned SMARCA2 act -5, GRIN3A LBD mod 12*, Vif imaging -8, SKN-1 block 17 and NadD inh -10.
`CSc1nc(-c2ccccc2)nn1S(=O)(=O)c1ccccc1` gave SMARCA2 act 1, GRIN3A LBD mod -2, Vif imaging 2, esBAF inh 8, SKN-1 block 20 and NadD inh -4.
For COc1ccc(/C=C2\CCC(C3CCCC3)C2=O)cc1 (stereo not given) the results were SMARCA2 act 2, GRIN3A LBD mod -1, Vif imaging -8, esBAF inh 56*, SKN-1 block 17 and NadD inh 2.
`COc1ccc(NC(=O)Nc2cccc3c2O[C@@H](CN(C)Cc2ccc(Cl)c(Cl)c2)[C@@H](C)CN([C@H](C)CO)C3=O)cc1` gave esBAF inh 0.
COc1cccc2sc(Nc3nc(-c4cc5ccccc5oc4=O)cs3)nc12 was read as SMARCA2 act -3, GRIN3A LBD mod 20*, Vif imaging -2, SKN-1 block 1 and NadD inh 23.
`O=c1[nH]nc(Cc2ccc([N+](=O)[O-])cc2)c2ccccc12` gave SMARCA2 act -3, GRIN3A LBD mod 0, Vif imaging -2, esBAF inh 2, SKN-1 block 32* and NadD inh 2.
Screening Cc1cc(C)cc(N(CC(=O)NCc2ccco2)C(=O)CCC(=O)Nc2ccccn2)c1 returned SMARCA2 act 7, GRIN3A LBD mod 17*, Vif imaging -4, esBAF inh -9, SKN-1 block -13 and NadD inh 0.
Screening COc1ccccc1/C=N\Nc1ccccc1[N+](=O)[O-] returned SMARCA2 act 3, GRIN3A LBD mod -2, Vif imaging 6, SKN-1 block 5 and NadD inh -6.
